# Inconclusive results are not listed. Where a call stands in place of a potency, no number is given. Activity calls are given as the source filed them. Unless noted, calls come from the whole dose curve; as a rule, active = well fitted curve in the direction sought with a large enough effect in the repeat runs; inconclusive = weak or mixed curves; inactive = no such curve, though single readings can be large; an effect the other way counts as inactive or inconclusive.
# Assays:
# [1] = qHTS assay to identify small molecule antagonists of the estrogen related receptor (ERR) signaling pathway (AID 1224819; note: nearly all actives have a fitted effect of over 50% in size)
# Summary of the method: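 Seed ERR cells 2,000/well; rest 6 h at 37 C/5% CO2; pin compounds in DMSO; incubate 18 h at 37 C; add One-Glo; wait 30 min at room temperature; measure luminescence.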
# [2] = qHTS assay to identify small molecule agonists of the estrogen related receptor (ERR) signaling pathway (AID 1224820)
# Summary of the method: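 Following a 6 h settling period, 2,000 ERR cells per well receive DMSO-dissolved compounds by pin tool and incubate 18 h at 37 C; agonist activity is scored from One-Glo luminescence read 30 min post-addition.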
# [3] = system: estrogen-related receptor alpha (ERRalpha) with PGC-1alpha coactivator, human; assay: qHTS assay to identify small molecule antagonists of the estrogen related receptor signaling pathway with the pleiotropic PPARgamma coactivator (PGC) (AID 1224821; calls by dose curve; note: nearly all actives have a fitted effect of over 50% in size)
# Summary of the method: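 Screening used NTP's PGC/ERR cells, dosed via pin tool with compound in DMSO alongside positive and negative controls. After 18 h at 37 C, One-Glo reagent sat 30 min at room temperature before luminescence detection.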
# [4] = qHTS assay to identify small molecule agonists of the estrogen related receptor signaling pathway with the pleiotropic PPARgamma coactivator (PGC) (AID 1224823)
# Summary of the method: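 In this quantitative high-throughput screen, an 18 h, 37 C treatment of PGC/ERR cells with compounds in DMSO preceded a One-Glo luminescence read taken after 30 min at room temperature.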
# [5] = qHTS assay to identify small molecule antagonists of the estrogen related receptor signaling pathway with the pleiotropic PPARgamma coactivator (PGC) cell viability counter screen (AID 1224822;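 note: viability read after 17.5 h compound exposure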)
# Summary of the method: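 17.5 h compound treatment of PGC/ERR cells at 37 C; readout CellTiter-Fluor fluorescence; run alongside the PGC/ERR antagonist screen to flag cytotoxic compounds.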
# Potency is the fitted concentration of half-maximal effect.
Structure (SMILES),Potency [1],Potency [2],Potency [3],Potency [4],Potency [5]
Cc1cccc(C(=O)NCN2CCN(c3ccccc3C#N)CC2)c1,inactive,inactive,inactive,inactive,–
Fc1ccc(C(OCCCc2cnc[nH]2)c2ccc(F)cc2)cc1,13.9 µM (active),inactive,10.2 µM (active),inactive,–
Cc1ccc(S(=O)(=O)/C=C/C#N)cc1,inactive,17.4 µM (active),inactive,15.5 µM (active),–
C=CCc1cccc(/C=N/NC(=O)CN2CCN(Cc3ccccc3)CC2)c1O,3.9 µM (active),inactive,inactive,inactive,–
Nc1ncnc2c1c(-c1ccc(Oc3ccccc3)cc1)cn2C1CCCC1,11.9 µM (active),inactive,inactive,inactive,–
CNC(=O)[C@H]1O[C@@H](n2cnc3c(NCc4ccc(N)cc4)ncnc32)[C@H](O)C1O (stereo not given in full),inactive,inactive,inactive,inactive,inactive
CCCCCCC(=O)OC1CC(C)(C)NC(C)(C)C1,inactive,inactive,inactive,inactive,inactive
CCN(CC)CCOc1ccc(Nc2ncc3cc(-c4c(Cl)cccc4Cl)c(=O)n(C)c3n2)cc1,9.08 µM (active),inactive,inactive,0.0908 µM (active),1.74 µM (active)
CN(C)C(=O)/N=N/C(=O)N(C)C,inactive,inactive,inactive,inactive,inactive
CCCC[C@@]1(C2CCCC2)Cc2cc(OCC(=O)O)c(Cl)c(Cl)c2C1=O,11.4 µM (active),inactive,13.9 µM (active),inactive,–
Nc1nc(OCc2ccccc2)c2[nH]cnc2n1,inactive,inactive,inactive,inactive,inactive
CS(=O)(=O)c1cccc(CNc2nc(Nc3ccc4c(c3)CCC(=O)N4)ncc2C(F)(F)F)c1,inactive,inactive,inactive,inactive,inactive
CC[C@@H](C)[C@H]1O[C@]2(CC[C@@H]1C)C[C@@H]1C[C@@H](C/C=C(\C)[C@@H](O[C@H]3C[C@H](OC)[C@@H](O[C@H]4C[C@H](OC)[C@@H](O)[C@H](C)O4)[C@H](C)O3)[C@@H](C)/C=C/C=C3\CO[C@@H]4[C@H](O)C(C)=C[C@@H](C(=O)O1)[C@]34O)O2,12.3 µM (active),inactive,16.8 µM (active),inactive,23.7 µM (active)
C#CC(N)CCC(=O)O (stereo not given),inactive,inactive,inactive,inactive,inactive
O=c1c2ccccc2nc2n1CCc1c-2[nH]c2ccccc12,inactive,2.28 µM (active),inactive,13.3 µM (active),–
OCC1O[C@H](O)C(Cl)C(O)C1O (stereo not given in full),inactive,inactive,inactive,inactive,inactive
O=C(/C=C/c1ccc(O)c(O)c1)OCCc1ccccc1,inactive,inactive,inactive,–,inactive
O=C1NC(=O)/C(=C/c2ccc3c(c2)OC(F)(F)O3)S1,–,3.16 µM (active),inactive,inactive,inactive
N#C/C(=C\c1ccc(-c2cc(Cl)ccc2Cl)o1)C(=O)Nc1cccc2ncccc12,–,inactive,inactive,–,14.4 µM (active)

Structure (SMILES),Potency [1],Potency [2],Potency [3],Potency [4],Potency [5]
Cc1cc(Cl)ccc1OCCCC(=O)NO,–,inactive,inactive,–,–
O=C1Nc2ccc(I)cc2/C1=C/c1cc(Br)c(O)c(Br)c1,–,inactive,inactive,inactive,inactive
CCN(CC)CCNC(=O)c1ccc(NS(C)(=O)=O)cc1,inactive,inactive,–,inactive,–
COc1ccc(C(=O)/C(Cc2cc(OC)c(OC)c(OC)c2)=C(\C(=O)O)c2ccc3c(c2)OCO3)cc1,10.2 µM (active),inactive,–,inactive,18.8 µM (active)
Cn1c(=O)c2[nH]c(-c3ccc(S(=O)(=O)O)cc3)nc2n(C)c1=O,inactive,inactive,–,inactive,inactive
C=C1C(=O)O[C@@H]2[C@H]3O[C@]3(C)CCC=C(C)CC[C@@H]12,inactive,–,–,inactive,–
CCCC(=O)NCCc1c2n(c3ccc(OC)cc13)CCCc1ccccc1-2,20.3 µM (active),inactive,–,inactive,–
O=C1NC(=O)c2cc(Nc3ccccc3)c(Nc3ccccc3)cc21,10.2 µM (active),inactive,20.3 µM (active),inactive,–
CCCCOC(=O)NS(=O)(=O)c1sc(CC(C)C)cc1-c1ccc(Cn2c(CC)nc3c(C)cc(C)nc32)cc1,11.9 µM (active),inactive,–,inactive,–
CCCCCCCCCCC(C)(C)C(=O)Nc1c(OC)cc(OC)cc1OC,–,inactive,inactive,inactive,inactive
COC1=C(OC)C(=O)c2ccccc2C1=O,11 µM (active),inactive,–,inactive,–
C[C@H](Cc1ccc(O)c(O)c1)[C@@H](C)Cc1ccc(O)c(O)c1,–,inactive,inactive,inactive,inactive
NC(N)=NC(=O)c1nc(Cl)c(N2CCCCCC2)nc1N,11.9 µM (active),inactive,inactive,inactive,–
NC(=O)C1=CN(C2OC(COP(=O)(O)OP(=O)(O)OC[C@H]3O[C@@H](n4cnc5c(N)ncnc54)[C@H](OP(=O)(O)O)C3O)C(O)C2O)C=CC1 (stereo not given in full),–,inactive,inactive,–,inactive
O=C(NOCC1CC1)c1cc(Br)c(F)c(F)c1Nc1ccc(I)cc1Cl,2.98 µM (active),inactive,–,inactive,–
N#C/C(=C\c1ccc(O)c(O)c1)C(=O)Nc1ccccc1,inactive,–,inactive,–,–
O=[N+]([O-])c1ccc(-c2nc(-c3ccc(F)cc3)c(-c3ccncc3)[nH]2)cc1,13.3 µM (active),inactive,–,inactive,–
Oc1cc2c(c(Cl)c1O)CCNCC2c1ccccc1 (stereo not given),8.41 µM (active),inactive,–,inactive,–
CC(C)C[C@H](NC(=O)[C@@H](O)[C@H](N)Cc1ccccc1)C(=O)O,–,inactive,6.94 µM (active),inactive,inactive

Structure (SMILES),Potency [1],Potency [2],Potency [3],Potency [4],Potency [5]
CCN(c1nc(N)c(C(=O)N=C(N)N)nc1Cl)C(C)C,9.81 µM (active),inactive,–,inactive,–
CCc1ccc(/C=C2/SC(=S)NC2=O)cc1,inactive,inactive,–,inactive,–
COc1ccccc1N1CCN(CCCCNC(=O)c2ccc3ccccc3c2)CC1,–,inactive,–,–,–
COC(=O)C(C)(N)Cc1ccc(O)cc1 (stereo not given),inactive,inactive,–,inactive,inactive
N[C@H](CCCP(=O)(O)O)C(=O)O,inactive,–,inactive,–,inactive
CCc1ccc2c(-c3cccc(Cl)c3)nc(=O)n(CC)c2n1,–,inactive,inactive,inactive,inactive
CCCCS(=N)(=O)CC[C@H](N)C(=O)O (stereo not given in full),inactive,–,inactive,inactive,inactive
CC1(C)CCC2=C(O1)c1ccccc1C(=O)C2=O,9.44 µM (active),inactive,–,inactive,18.8 µM (active)
COc1cc(OC)cc(-c2cc3cnc(N)nc3nc2NC(=O)NC(C)(C)C)c1,20.3 µM (active),inactive,–,inactive,inactive
CO/N=C(\C(=O)N[C@@H]1C(=O)N2C(C(=O)O)=C(COC(C)=O)CS[C@H]12)c1csc(N)n1 (stereo in doubt),inactive,inactive,–,–,inactive
COc1cc(NS(C)(=O)=O)ccc1Nc1c2ccccc2nc2ccccc12,–,inactive,inactive,–,18.1 µM (active)
NCCCCN=C(N)N,inactive,inactive,–,inactive,inactive
CC[C@H]1OC(=O)[C@H](C)[C@@H](O[C@H]2C[C@@](C)(OC)[C@@H](O)[C@H](C)O2)[C@H](C)[C@@H](O[C@@H]2O[C@H](C)C[C@H](NC)[C@H]2O)[C@](C)(O)C[C@@H](C)CN(C)[C@H](C)[C@@H](O)[C@]1(C)O,inactive,inactive,–,inactive,inactive
CN(C)c1cc2c(Nc3ccc4c(cnn4Cc4ccccc4)c3)ncnc2cn1,13.3 µM (active),inactive,–,inactive,–
CC1(C)C(=O)N(CCN2CCC(C(=O)c3ccc(F)cc3)CC2)c2ccccc21,21.1 µM (active),inactive,–,inactive,–
NC(=NCc1ccccc1)NC(=O)c1nc(Cl)c(N)nc1N,–,inactive,inactive,–,–
O=C(O)c1cc([N+](=O)[O-])ccc1NCCCc1ccccc1,inactive,inactive,inactive,inactive,–
Cc1ccc(S(=O)(=O)N[C@@H](Cc2ccccc2)C(=O)CCl)cc1,inactive,inactive,–,inactive,26.6 µM (active)
Cc1nc(N=Nc2cc(S(=O)(=O)O)c3cc([N+](=O)[O-])cc(S(=O)(=O)O)c3c2)c(COP(=O)(O)O)c(C=O)c1O,inactive,inactive,inactive,inactive,–

# Source: PubChem BioAssay (Tox21)
